Many of the other results were omitted from the sample, so hits are more common in it than they were.
HSV augment: HSV replication enhancement | HSV replication augmentation in cells, fold increase | maximum fold increase | 0.005% of 220,000 active | AID 1956; in the data active means maximum fold increase above about 1.5; inconclusive means no clear call, values can overlap the other calls; tested in PC3 cells
Tb hexokinase: T. brucei hexokinase 1 inhibition; recombinant TbHK1, G6PDH-coupled NADH A340; inhibition, % at 10 µM; 0.11% of 220,000 active; AID 1430;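 active means inhibition of 50% or more in the single-dose primary screen; inactive means inhibition below 50%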
ROMK primary: modulates human ROMK potassium channel activity | P48048 | Tet-inducible ROMK, thallium flux fluorescence; actives lie on both sides | B-score at 10 µM | 2% of 130,000 active | AID 1918;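 active means signal ratio slope over the read window, or its plate-corrected B-score, at least 3 SD from the plate mean, either direction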;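 further: B-score of the F/F0 ratio slope over 7 to 12 s after thallium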
Target sequence (P48048 whole entry, looked up): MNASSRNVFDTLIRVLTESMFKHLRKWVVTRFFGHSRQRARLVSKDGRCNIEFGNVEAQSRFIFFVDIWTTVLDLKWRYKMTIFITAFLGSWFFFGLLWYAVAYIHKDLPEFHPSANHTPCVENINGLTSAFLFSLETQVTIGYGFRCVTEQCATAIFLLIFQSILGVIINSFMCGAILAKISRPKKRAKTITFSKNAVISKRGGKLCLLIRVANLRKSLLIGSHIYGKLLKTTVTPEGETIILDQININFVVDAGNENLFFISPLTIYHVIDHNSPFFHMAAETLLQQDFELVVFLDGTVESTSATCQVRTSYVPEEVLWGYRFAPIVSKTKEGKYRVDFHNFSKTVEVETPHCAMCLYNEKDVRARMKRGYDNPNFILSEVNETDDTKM
Insulin prom up: MIN6 insulin promoter up-regulation; z-score at 5 µM; AID 1625; 0.3% of 190,000 active; MIN6 insulin promoter-GFP reporter, high-content imaging; hits give high values;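 active means z-score above 3 at 5 µM with at least 500 cells counted in the well; inconclusive means wells under 500 cells, flagged as cytotoxic or low count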
Insulin prom inh: TRM-6 insulin promoter activity inhibition; TRM-6 cells (human fetal islet line), insulin promoter-eGFP reporter, imaging; reporter expression induced with tamoxifen; 0.9% of 130,000 active; inhibition, % at 2 µM;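 active means inhibition above the mean plus 3 SD, with well images judged a real hit on visual review, cut at about 60% in these data, passing the limit was not always enough; inconclusive means inhibition over the cutoff but images rejected on review; inactive means inhibition not above the cutoff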
ROMK retest: retested hit modulating human ROMK potassium channel; normalized thallium flux (F/F0 slope) at 10 µM; shares compounds with ROMK primary; AID 1917; ROMK thallium flux, fluorescence ratio; hits give low values; 54% of 3,000 active;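 active means Flux at 10 µM at least 3 SD below or above vehicle control mean in one or both replicates; inconclusive means no clear call, values can overlap the other calls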
* marks the source's active call; other numbers are inactive results; i = inactive; ? = inconclusive; / = no result shown.

SMILES | HSV augment | Tb hexokinase | ROMK primary | Insulin prom up | Insulin prom inh | ROMK retest
Cc1cccc(N2C(=S)NC3c4ccccc4OC2(C)C3C(=O)N(C)C)c1 (stereo not given) | i | -2 | -4.4* | / | 36 | 0.064*
COc1ccc(C2CC(c3cccs3)=NN2c2nc(-c3ccccc3)cs2)cc1OC (stereo not given) | i | -20 | / | -0.18 | 12 | /
CC(C)(C)NC(=S)N/N=C\c1ccc(-c2ccc([N+](=O)[O-])cc2)o1 | i | -19 | -3.5* | / | / | 0.048*
NC(=O)c1ccsc1NC(=O)COC(=O)Cc1ccsc1 | i | -3 | -0.4 | 0.07 | 13 | /
CCN(CC)CCNC(=O)c1ccc(NC(=O)COc2ccccc2F)cc1 | i | 5 | 1.9* | 0.77 | / | 0.079
CC(NCC(O)COCc1ccc(Cl)cc1)c1ccccc1 (stereo not given) | i | 11 | -2* | -0.9 | -89 | 0.049*
CN(C)/C=N/c1c(C#N)cnn1-c1ccccc1 | i | -6 | 0.082 | -0.29 | / | /
CCOc1ccccc1/C=C(\C#N)C(=O)Nc1cccc(C(=O)O)c1 | i | -9 | / | -0.11 | / | /
O=C(Cc1ccccc1)N[C@@H](Cc1ccccc1)C(=O)O | i | -2 | / | 0.55 | / | /
COc1ccc(NC(=S)N2CCNC(=O)C2CC(=O)Nc2ccc(C)cc2)cc1 (stereo not given) | i | 3 | / | 0.03 | / | /
COc1ccc(CN(C)Cc2nc(Cc3cccc(F)c3)no2)c2cccnc12 | i | -3 | -1.6* | 1.3 | / | ?
CCCCn1c(SCC(=O)Nc2cc(C)on2)nnc1-c1ccco1 | i | 6 | 3.2* | -0.39 | -14 | 0.078
CCOC(=O)c1ccc(/C=C2/C=C(c3ccccc3)N(c3ccc(Cl)c(C(=O)O)c3)C2=O)cc1 | i | 9 | / | 0.7 | 25 | /
Cc1ccc(CSCC(=O)NCc2cccs2)cc1 | i | 3 | -0.6 | -0.25 | 53 | /
Cc1cc2oc(C(=O)Nc3ccc(S(=O)(=O)Nc4onc(C)c4C)cc3)cc(=O)c2cc1Cl | i | -27 | 0.12 | -0.04 | / | /
COc1cccc(/C=C/C(=O)OCC(=O)N2c3ccccc3NC(=O)C2(C)C)c1 | i | -3 | -0.024 | -0.06 | / | /
CCn1c(=O)[nH]c(=O)c2c(N)c(C(=O)c3ccccc3OC)sc21 | i | -34 | 3.7* | -1.5 | 44 | 0.095
Cc1cc(C)nc(/N=C(\N)Nc2cccc(OCc3ccccc3)c2)n1 | i | -9 | / | -1.1 | / | 0.055*
Cc1noc(C)c1COC(=O)c1ccc2c(c1)S(=O)(=O)c1ccccc1C2=O | i | 7 | / | -0.46 | / | 0.078
Cc1cccc(N2CCN(C(c3ccccc3)c3nnnn3C(C)(C)C)CC2)c1C (stereo not given) | / | -4 | -3.3* | / | 56 | 0.088
CS(=O)(=O)N1CCN(C(=O)NC2CCCCC2)CC1 | i | -3 | 0.17 | -0.55 | / | /
CCCNC(=O)c1ccccc1NC(=O)c1ccccc1SC | i | 9 | 0.062 | 0.26 | / | /
CCN(CC)C(=O)CSC(Nc1ccc(F)cc1)=C(C#N)C#N | / | -21 | / | -0.69 | / | 0.059*
C=CC[n+]1c(/C=C2\C=Cc3cc(C)ccc3N2CC)ccc2ccccc21 | / | 10 | -3.4* | ? | -413 | 0.053*
Fc1ccc(-c2onc3ccc(C4OCCO4)cc23)cc1 | i | -15 | -0.12 | -0.49 | 7 | /
SMILES | HSV augment | Tb hexokinase | ROMK primary | Insulin prom up | Insulin prom inh | ROMK retest
CCOc1ccc2ncc(S(=O)(=O)c3ccc(C)cc3)c(N3CCC4(CC3)OCCO4)c2c1 | i | -8 | / | -0.98 | / | 0.063*
COc1cccc(C(=O)C2CCCN(Cc3cccn3-c3cccnc3)C2)c1 (stereo not given) | i | -7 | -2.9* | 0.64 | / | 0.072
CC1CN(C(=O)COC(=O)c2nn(-c3ccccc3)c(=O)c3ccccc23)CC(C)O1 (stereo not given) | i | -2 | 0.54 | -0.14 | -47 | /
CCOc1ccc(N2C(=O)/C(=C\c3ccccc3OC)S(=O)(=O)C2c2cccc([N+](=O)[O-])c2)cc1 (stereo not given) | i | 16 | / | -0.11 | -7 | /
CCOC(=O)C1(Cc2ccccc2)CCN(Cc2cn(CC(=O)OC)c3ccccc23)CC1 | i | 17 | -3.3* | 0.39 | / | 0.055*
Cn1nc(CSc2ccccc2)c(C=O)c1Cl | i | -4 | 0.4 | 0.39 | -45 | /
CCCn1c(=S)[nH]c2cc(C(=O)N3CCCC(C(=O)OCC)C3)ccc2c1=O (stereo not given) | i | -3 | -3.2* | / | -100 | 0.06*
N#CC1=C(N)N(c2ccccc2)C(c2ccco2)C1(C#N)C#N (stereo not given) | i | -5 | / | 0.27 | -6 | /
Cc1scc2c1N(C(=O)CN1CCN(C)CC1)c1ccccc1NC2=O | i | -4 | 3.1* | 0.74 | 13 | 0.075
CCOc1ccccc1NC(=O)CCC(=O)Nc1ccccc1OCC | i | -8 | -0.99 | 0.19 | 4 | /
O=C(/C=C/c1ccc(S(=O)(=O)N2CCOCC2)cc1)NC(=S)Nc1ccc(Cl)cc1Cl | i | -13 | -0.031 | 0.41 | / | /
CCCCn1c(SCC(=O)Nc2cc(C(F)(F)F)ccc2Cl)nnc1C(CC)N(C)C (stereo not given) | i | 12 | / | -0.42 | -57 | /
O=S1CCCSC1c1cccnc1 (stereo not given) | i | 3 | 0.057 | 0.61 | 15 | 0.076
COc1ccc(C(=O)N2CCN(c3ccc([N+](=O)[O-])c(NCCc4ccc(OC)c(OC)c4)c3)CC2)cc1 | i | 2 | / | ? | 45 | 0.06*
COc1ccc(/C=N/Nc2cn[nH]c(=O)c2Cl)cc1 | i | -61 | 0.068 | -1.1 | 0 | /
CCOC(=O)N1CCC(n2c(SCC(=O)NCc3ccccc3)nc3ccccc3c2=O)CC1 | i | -2 | 0.21 | -1.1 | / | /
Cc1c2ccccc2cc[n+]1CCCS(=O)(=O)[O-] | i | -6 | 1.3 | -0.27 | 44 | /
O=C(NC1CCCCC1)C(c1cccnc1)N(C(=O)CCl)c1cccc(Cl)c1 (stereo not given) | i | 0 | -3.3* | -1.2 | i | 0.051*
Cc1cn2c(-c3ccc(Cl)cc3)nnc2s1 | i | -6 | / | / | / | 0.071
CCCn1c(N2CCN(C(=O)Nc3ccc(Cl)cc3)CC2)nc2ccccc21 | i | 4 | -0.45 | -0.75 | / | /
O=C(Nc1ccc([N+](=O)[O-])cc1)Nc1ccc(N2CCOCC2)c2nonc12 | i | -9 | -0.52 | 0 | 47 | /
O=C(CN1C(=O)NC2(CCCCC2)C1=O)N1CCc2ccccc2C1 | i | 9 | 0.64 | 0.02 | / | /
Cc1cc(N2CCN(c3ccc([N+](=O)[O-])c4cccnc34)CC2)c2ccccc2n1 | i | -12 | -2.6* | 0.24 | -138 | 0.062*
O=c1c2ccccc2nnn1CSc1nnc(C2COc3ccccc3O2)n1-c1ccccc1 (stereo not given) | i | 5 | -2.9* | 0.09 | -58 | 0.042*
O=C(Nc1ccccc1)Nc1ncc([N+](=O)[O-])s1 | i | 9 | -1.8 | 0.17 | 28 | 0.064*
CCn1cc(C(=O)OCC(=O)N(C)Cc2ccccc2)c(=O)c2ccc(C)nc21 | i | -6 | 2.9* | -1.1 | / | 0.078
CC(C)(C)N1CC2(c3ccccc3)CN(C(C)(C)C)CC(c3ccccc3)(C1)C2=O | i | -1 | 3* | / | -20 | 0.075

From PubChem
